Bioassay records from PubChem BioAssay.
A selection: hits, their analogues and other compounds. The true share with any hit is near 27%.
CYP2C19 act – cytochrome P450 2C19 (human) activation; P33261; recombinant CYP2C19, luciferin-H EGE luminescence; hits give high values; 0 = fully inhibited enzyme, 1 = untreated enzyme; activation factor at 5 µM; 96,000 tested, under 10 active; AID 1025;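 active means activation factor of at least 2 at 5 µM in the primary screen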
CYP2C9 inh – inhibitors of human CYP2C9; P11712; CYP2C9 Supersomes, luciferin-H conversion, luminescence; inhibition, % at 5 µM; 96,000 tested, 20% active; AID 777;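 active means blocking of liver enzyme CYP2C9 beyond about 50% at 5 µM, limit read from the data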
CYP2C9 act – CYP2C9 (human) activation. P11712. recombinant CYP2C9, luciferin-H conversion, luminescence; hits give high values; factor 1 = untreated enzyme, 0 = blocked. activation factor at 5 µM. 96,000 tested, 1.4% active;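 active means activation factor of 2 or more for CYP2C9 at a 5 µM dose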
Cav32 inh – inhibitors of human Cav3.2 T-type calcium channel. O95180. Cav3.2-expressing cells, Fluo-4 calcium fluorescence FDSS; hits give low values. B-score at 10 µM. 100,000 tested, 4% active. AID 449739;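 active means single-dose well whose peak fluorescence ratio is a statistical outlier from its plate by either plate-standardised score or position-corrected B-score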
CYP2C19 inhib – blocks human cytochrome P450 2C19. inhibition, % at 5 µM. AID 778. CYP2C19 Supersomes, luciferin-H EGE luminescence, 30 min. 96,000 tested, 21% active. P33261;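 active means CYP2C19 inhibition above a set limit at 5 µM in the primary screen, cut at about 50% in these data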
A number is an active result; - = inactive; . = no result shown.

SMILES	CYP2C19 act	CYP2C9 inh	CYP2C9 act	Cav32 inh	CYP2C19 inhib
CCOC(=O)C1CCCN(S(=O)(=O)c2ccc(F)c(C(=O)Nc3ccc(F)c(F)c3)c2)C1 (stereo not drawn)	-	60	-	-	59
CC(C(=O)Nc1nc2ccccc2[nH]1)N1C(=O)C2CC=CCC2C1=O (stereo not drawn)	-	-	-	-	-
CCOc1ccc(N(C(C)C(=O)NCc2ccco2)S(C)(=O)=O)cc1 (stereo not drawn)	-	54	-	-	78
O=C(Cn1c(CN2CCCCC2)nc2ccccc2c1=O)Nc1ccccc1	-	-	-	-	88.2
COc1ccccc1N1CCN(C(=O)CCn2c(=O)[nH]c3ccsc3c2=O)CC1	-	-	-	-	-
CC(C)CN1CN(S(=O)(=O)c2cccs2)c2nc3ccccc3nc21	-	-	-	-	-
CC(=O)Nc1ccc(S(=O)(=O)NCc2ccc(C(=O)NC(C)c3ccccc3)cc2)cc1 (stereo not drawn)	-	91	-	-	-
COCCN1C=C(C(=O)OC)C(c2cc(Br)c(OC)c(OC)c2)C(C(=O)OC)=C1	-	91	-	-	-
CCC(=O)NC1(C(F)(F)F)C(=O)Nc2c1c(=O)[nH]c(=O)n2Cc1ccco1 (stereo not drawn)	-	-	-	-	-
COc1cccc(C2C=C(c3cccs3)Nc3ncnn32)c1OC (stereo not drawn)	-	56	-	-	-
Cc1nn(CC(=O)Nc2ccccn2)c(C)c1[N+](=O)[O-]	-	-	-	-	-
CCC/C=C(\CCC)C(NC(=O)c1ccc(C(F)(F)F)cc1)c1ccccc1 (stereo not drawn)	.	.	.	-	.
O=C(C1CCN(S(=O)(=O)c2cccc3cccnc23)CC1)N1CCCC1	-	-	2.6	-	-
CCn1c(C(O)c2ccc(C)cc2)nc2ccccc21 (stereo not drawn)	-	-	-	-	-
O=C(Nc1ccc(Br)cc1)N1CCCCCCC1	-	-	-	-	92.7
Cc1cccc(NC(=O)CCSc2nc(C)cc(C)n2)c1	-	-	2.7	-	52
CCC(C)C(NC(=O)C1CCC(C)CC1)C(=O)NCc1cccnc1 (stereo not drawn)	.	.	.	-	.
CC1C(c2ccccc2)N(C)C(c2ccccc2)CC1(O)c1ccccc1 (stereo not drawn)	-	-	-	-6.79	65.1
Cn1c(/C(C#N)=C/C2CC=CCC2)nc2ccccc21 (stereo not drawn)	-	-	-	-	58
Cc1ccc2c(c1)-c1cc(C)nn1C(c1ccc3c(c1)OCO3)N2 (stereo not drawn)	-	89	-	.	96
CCOC(=O)CN1C(=O)N[C@@H](c2ccccc2)[C@H](C(C)=O)[C@H]1C	.	.	.	-	.
O=C1CCC(C(=O)OCC(=O)C23CC4CC(CC(C4)C2)C3)N1 (stereo not drawn)	-	-	-	-	-
COc1ccc(C(=O)CSc2nnc(CNC(=O)c3ccc(OC)cc3)n2C)cc1	-	-	-	-	-
CC(C)=CC1C(C(=O)Nc2ccc(Br)cn2)C1(C)C (stereo not drawn)	-	-	-	.	-
NC(=O)N1CC(O)CC1C(=O)Nc1ccc(Cl)c(Cl)c1 (stereo not drawn)	.	.	.	-	.
SMILES	CYP2C19 act	CYP2C9 inh	CYP2C9 act	Cav32 inh	CYP2C19 inhib
COc1cccc(CNc2nc3nc(C)cc(C)n3n2)c1	-	-	-	-	-
Cc1ccc(C(CC(=O)N2CCOCC2)c2ccco2)cc1 (stereo not drawn)	-	-	-	-	84
C/C(NC1CCCCC1)=C(/C#N)C(=O)NCCN1CCOCC1	-	-	-	-	-
CCC(C)NC(=O)CSc1nnc(-c2ccncc2)n1-c1ccc(OC)cc1 (stereo not drawn)	-	86	-	-	100
O=C1C2C3C=CC([C@@H]2C(=O)N1Cc1cccnc1)C31CC1 (stereo partly drawn)	-	-	-	-	72
O=C(c1cccs1)N1CCN(Cc2cccnc2)CC1	-	-	-	-	83
CCCCN1C(=S)SC(C)(C)C1/[N+]([O-])=C/c1cccnc1 (stereo not drawn)	-	-	-	-	-
COc1ccc(C2(O)CC3CCC(C2)N3c2nc(C)cc(C)c2C#N)cc1 (stereo not drawn)	-	58.7	-	-	-
O=C(CNS(=O)(=O)c1ccc(Br)s1)N1CCCC1	-	-	-	-	64
CCOC(=O)c1cccc(NC(=O)CN(c2ccc(OC)cc2)S(=O)(=O)c2c(C)noc2C)c1	-	94	-	-4.9	77
C=C(C)Cn1c(=O)c2c(nc3n2CCN3c2cccc(Cl)c2C)n(C)c1=O	-	50.4	-	-	-
O=C(c1ccc(Cl)c(Cl)c1)c1cc(-c2ccccn2)c(N2CCOCC2)s1	-	65.3	-	-	-
O=C(CN1C(=O)c2ccccc2C1=O)Nc1ccc2c(c1)OCO2	-	-	-	-	-
C=C(C)CSc1nnc(-c2cccc(Cl)c2)n1N	-	-	-	-	58
COc1ccc(NC(=O)CN(C)C(=O)c2ccc(C)s2)cc1	-	-	-	-	-
CCC(=O)n1nc(NCc2ccccc2OC)nc1NCc1ccccc1OC	-	52	-	-7.9	-
